Source: PubChem BioAssay (EPA / NIEHS)
Several values for one entry are separate records, joined by “and”; a condition that tells them apart may be missing. Identical values can stand only once. Results filed as inconclusive are left out. The source holds several records for some structures; these can differ, active in one and inactive in another. Activity calls are given as the source filed them. The calls were made as follows: active = hit-call score of the fitted dose curve at least 0.9, where 1 is the maximum; inconclusive = response in the unintended direction; inactive = score below 0.9.

Key:
[1] = test system: turtle Thyroid Hormone Receptor, alpha (TRa), gene 101949057; experiment: ATG_trTRa_XSP1: Attagene TRANS-FACTORIAL Multi-Species (XSP1) HepG2 Assay for turtle Thyroid Hormone Receptor, alpha (TRa) (AID 2283806)
Method in brief: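 After 24 h chemical exposure, reporter transcripts were measured by RT-PCR with fluorescent primer extension, HpaI digestion and capillary electrophoresis. Cells were transiently transfected HepG2 expressing exogenous NR-Gal4 chimeras; medium contained 3 nM 6-alpha-fluorotestosterone; fitted upward relative to DMSO.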

[2] = target: zebrafish Thyroid Hormone Receptor alpha (TRa), thraa (gene 30670) (UniProt Q98867); experiment: ATG_zfTRa_XSP1: Attagene TRANS-FACTORIAL Multi-Species (XSP1) HepG2 Assay for zebrafish Thyroid Hormone Receptor alpha (TRa) (AID 2283807)
Method in brief: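 Reporter transcripts driven by a chimeric zebrafish TRa–Gal4 protein were measured by RT-PCR with fluorescent labelling and capillary electrophoresis. These came from transiently transfected HepG2 cells after 24 h chemical exposure, with 3 nM 6-alpha-fluorotestosterone added; baseline was DMSO.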

[3] = target: human Thyroid hormone Receptor beta (TRb), THRB (gene 7068) (UniProt P10828); experiment: ATG_hTRb_XSP1: Attagene TRANS-FACTORIAL Multi-Species (XSP1) HepG2 Assay for human Thyroid hormone Receptor beta (TRb) (AID 2283808)
Method in brief: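 Readout is reporter mRNA induction measured by RT-PCR, fluorescent labelling and capillary electrophoresis, fitted upward relative to DMSO. Transiently transfected human HepG2 cells expressing NR-Gal4 chimeras were dosed for 24 h, medium containing 3 nM 6-alpha-fluorotestosterone.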

[4] = target: zebrafish Thyroid Hormone Receptor beta (TRb), thrb (gene 30607) (UniProt Q9PVE4); experiment: ATG_zfTRb_XSP1: Attagene TRANS-FACTORIAL Multi-Species (XSP1) HepG2 Assay for zebrafish Thyroid Hormone Receptor beta (TRb) (AID 2283809)
Method in brief: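 HepG2 cells transiently transfected with multiplexed GAL4-UAS reporter units expressing chimeric zebrafish TRb–Gal4. Dosed 24 h with 3 nM 6-alpha-fluorotestosterone present; reporter mRNA measured by RT-PCR, HpaI digestion and capillary electrophoresis; gain of signal versus DMSO.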

[5] = ATG_XTT_Cytotoxicity_XSP1: Cytotoxicity Assessment in the Attagene TRANS-FACTORIAL Multi-Species (XSP1) HepG2 Assay (AID 2283810)
Method in brief: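 XTT viability readout taken at 24 hours post-dosing in HepG2 liver cells co-treated with 3 nM 6-alpha-fluorotestosterone. Signal loss relative to DMSO controls reflects cytotoxicity.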

[6] = ATG_M_06_XSP2: Attagene TRANS-FACTORIAL Multi-Species (XSP2) HepG2 Assay for M06 Transcription Factor (Internal Marker) (AID 2283811);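 also: internal background marker reporter mRNA measured by RT-PCR and capillary electrophoresis; hits are increases in signal above the DMSO baseline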
Method in brief: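 Readout: fluorescent reporter-mRNA peaks by capillary electrophoresis after RT-PCR and HpaI digest, scored upward relative to DMSO. Transfected HepG2, 24 h chemical exposure, with 3 nM 6-alpha-fluorotestosterone and 1.5 nM norgestrel added.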

[7] = test system: turtle Estrogen Receptor (ERa), gene 101933533; experiment: ATG_trERa_XSP2: Attagene TRANS-FACTORIAL Multi-Species (XSP2) HepG2 Assay for turtle Estrogen Receptor (ERa) (AID 2283812);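 also: actives raise reporter signal above DMSO so AC50 reflects agonist activity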
Method in brief: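 Readout is reporter mRNA quantified by RT-PCR with capillary electrophoresis after 24 h compound exposure, increase relative to DMSO. Uses transiently transfected human HepG2 liver cells carrying a chimeric turtle ERa-Gal4 receptor driving GAL4-UAS reporters.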

[8] = target: Estrogen receptor beta (Homo sapiens) (UniProt Q92731); experiment: ATG_hERb_XSP2: Attagene TRANS-FACTORIAL Multi-Species (XSP2) HepG2 Assay for human Estrogen Receptor (ERb) (AID 2283813);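 also: actives raise reporter mRNA above DMSO so AC50 reflects agonist induction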
Method in brief: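 Transient TRANS reporter system in HepG2: after 24 h of chemical, RNA is reverse-transcribed, reporter cDNA amplified, FAM-labelled and sized by capillary electrophoresis. Induction of the human ERb-Gal4 reporter is measured relative to DMSO.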

[9] = target: GAL4 Transcription Factor (Internal Marker), GAL4 (gene 855828) (UniProt P04386); experiment: ATG_GAL4_XSP2: Attagene TRANS-FACTORIAL Multi-Species (XSP2) HepG2 Assay for GAL4 Transcription Factor (Internal Marker) (AID 2283814);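 also: GAL4 reporter mRNA background control in MRTU transfected cells not a receptor target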
Method in brief: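 Background-control readout: gain-of-signal fitted against DMSO. After 24 h exposure of transfected HepG2 (MRTU, GAL4-UAS reporters; 3 nM 6-alpha-fluorotestosterone, 1.5 nM norgestrel present), transcripts quantified by RT-PCR and capillary electrophoresis fluorescence.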

[10] = test system: turtle Androgen Receptor (AR), gene 101947425; experiment: ATG_trAR_XSP2: Attagene TRANS-FACTORIAL Multi-Species (XSP2) HepG2 Assay for turtle Androgen Receptor (AR) (AID 2283815)
Method in brief: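 Reporter transcripts were quantified via RT-PCR and capillary electrophoresis and fitted upward against DMSO. Transiently transfected human HepG2 cells carrying NR-Gal4 chimeras were exposed 24 h, with 3 nM 6-alpha-fluorotestosterone plus 1.5 nM norgestrel added.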

Measured: AC50

zebrafish Thyroid Hormone Receptor alpha (TRa), thraa (gene 30670), sequence (Q98867 whole entry, looked up, the tested form may be a part): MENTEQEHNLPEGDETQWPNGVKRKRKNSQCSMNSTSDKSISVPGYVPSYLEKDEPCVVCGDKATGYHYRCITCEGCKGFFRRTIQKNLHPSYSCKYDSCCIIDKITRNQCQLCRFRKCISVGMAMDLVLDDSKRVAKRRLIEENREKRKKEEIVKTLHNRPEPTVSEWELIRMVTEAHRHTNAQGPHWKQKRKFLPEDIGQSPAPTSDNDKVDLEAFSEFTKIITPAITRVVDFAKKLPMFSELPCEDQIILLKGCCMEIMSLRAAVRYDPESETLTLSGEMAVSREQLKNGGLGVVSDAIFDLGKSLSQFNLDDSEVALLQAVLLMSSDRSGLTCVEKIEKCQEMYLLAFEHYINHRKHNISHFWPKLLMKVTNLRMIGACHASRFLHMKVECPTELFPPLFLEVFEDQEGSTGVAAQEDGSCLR
human Thyroid hormone Receptor beta (TRb), THRB (gene 7068), sequence (P10828 whole entry, looked up, the tested form may be a part): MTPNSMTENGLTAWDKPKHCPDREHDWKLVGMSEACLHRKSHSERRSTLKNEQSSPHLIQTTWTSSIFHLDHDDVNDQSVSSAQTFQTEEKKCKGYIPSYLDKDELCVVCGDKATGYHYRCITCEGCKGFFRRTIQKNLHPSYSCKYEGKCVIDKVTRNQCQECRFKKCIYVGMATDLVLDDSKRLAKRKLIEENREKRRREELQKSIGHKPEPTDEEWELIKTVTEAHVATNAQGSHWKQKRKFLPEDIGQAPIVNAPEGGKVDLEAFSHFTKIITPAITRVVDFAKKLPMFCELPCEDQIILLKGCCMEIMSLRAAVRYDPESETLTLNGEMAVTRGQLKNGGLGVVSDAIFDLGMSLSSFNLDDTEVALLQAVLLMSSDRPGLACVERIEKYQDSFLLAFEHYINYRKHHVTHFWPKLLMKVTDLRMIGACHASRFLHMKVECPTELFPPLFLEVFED
GAL4 Transcription Factor (Internal Marker), GAL4 (gene 855828), sequence (P04386 whole entry, looked up, the tested form may be a part): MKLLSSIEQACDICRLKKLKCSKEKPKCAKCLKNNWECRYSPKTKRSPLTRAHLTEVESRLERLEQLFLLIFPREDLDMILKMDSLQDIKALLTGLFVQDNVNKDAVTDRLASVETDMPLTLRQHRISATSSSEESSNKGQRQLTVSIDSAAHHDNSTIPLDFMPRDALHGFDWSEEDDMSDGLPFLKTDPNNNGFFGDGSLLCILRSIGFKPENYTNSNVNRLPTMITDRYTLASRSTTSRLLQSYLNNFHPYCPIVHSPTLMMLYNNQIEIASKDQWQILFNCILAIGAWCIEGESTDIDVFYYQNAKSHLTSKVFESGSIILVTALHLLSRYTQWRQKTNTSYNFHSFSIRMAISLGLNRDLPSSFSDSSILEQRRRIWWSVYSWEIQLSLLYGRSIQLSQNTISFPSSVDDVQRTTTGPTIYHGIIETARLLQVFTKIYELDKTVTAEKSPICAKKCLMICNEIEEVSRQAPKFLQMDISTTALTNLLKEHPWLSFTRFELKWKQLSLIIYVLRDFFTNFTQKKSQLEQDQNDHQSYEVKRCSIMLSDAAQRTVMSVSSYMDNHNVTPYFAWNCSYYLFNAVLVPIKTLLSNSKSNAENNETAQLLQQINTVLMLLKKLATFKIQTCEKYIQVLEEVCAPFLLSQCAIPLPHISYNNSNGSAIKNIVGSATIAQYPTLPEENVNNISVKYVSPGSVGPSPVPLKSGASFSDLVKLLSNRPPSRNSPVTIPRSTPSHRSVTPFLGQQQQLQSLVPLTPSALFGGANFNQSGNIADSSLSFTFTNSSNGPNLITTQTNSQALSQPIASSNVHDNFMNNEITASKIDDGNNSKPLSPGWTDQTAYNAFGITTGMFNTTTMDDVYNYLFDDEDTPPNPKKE
zebrafish Thyroid Hormone Receptor beta (TRb), thrb (gene 30607), sequence (Q9PVE4 whole entry, looked up, the tested form may be a part): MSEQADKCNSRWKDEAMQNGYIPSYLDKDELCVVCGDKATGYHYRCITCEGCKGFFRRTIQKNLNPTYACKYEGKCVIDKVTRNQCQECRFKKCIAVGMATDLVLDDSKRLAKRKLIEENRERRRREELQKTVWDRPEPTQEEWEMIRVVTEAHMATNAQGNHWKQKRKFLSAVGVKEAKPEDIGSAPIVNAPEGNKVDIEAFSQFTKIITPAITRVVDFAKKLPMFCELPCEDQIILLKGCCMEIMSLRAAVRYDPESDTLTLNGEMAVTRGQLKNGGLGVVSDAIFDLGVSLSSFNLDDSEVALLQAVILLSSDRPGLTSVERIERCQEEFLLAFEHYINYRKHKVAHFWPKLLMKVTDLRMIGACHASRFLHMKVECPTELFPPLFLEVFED
Estrogen receptor beta (Homo sapiens), sequence (Q92731 whole entry, looked up, the tested form may be a part): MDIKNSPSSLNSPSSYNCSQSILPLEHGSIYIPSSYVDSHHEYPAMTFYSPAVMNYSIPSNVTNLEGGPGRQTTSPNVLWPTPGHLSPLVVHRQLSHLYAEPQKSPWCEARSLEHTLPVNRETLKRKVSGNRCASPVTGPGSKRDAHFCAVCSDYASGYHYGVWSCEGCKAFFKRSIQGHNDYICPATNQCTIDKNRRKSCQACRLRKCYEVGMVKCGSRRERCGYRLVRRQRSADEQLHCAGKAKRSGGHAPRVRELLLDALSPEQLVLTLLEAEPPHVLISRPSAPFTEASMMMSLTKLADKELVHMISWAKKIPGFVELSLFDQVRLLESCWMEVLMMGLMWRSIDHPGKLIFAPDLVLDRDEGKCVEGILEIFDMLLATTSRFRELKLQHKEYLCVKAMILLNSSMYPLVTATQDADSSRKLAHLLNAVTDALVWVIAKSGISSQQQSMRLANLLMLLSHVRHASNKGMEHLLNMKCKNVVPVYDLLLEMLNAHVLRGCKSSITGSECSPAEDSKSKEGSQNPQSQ

O=S1OCC2C(CO1)C1(Cl)C(Cl)=C(Cl)C2(Cl)C1(Cl)Cl (stereo not drawn)
inactive: [1] | [2] | [3] | [4] | [5] | [6]
active: [7] 2.06 µM

Oc1ccc(Cl)cc1Cc1ccccc1
inactive: [1] | [2] | [3] | [4] | [5] | [6] | [7] | [8] | [9]

CC1(C)C(C=C(Cl)Cl)C1C(=O)OC(C#N)c1ccc(F)c(Oc2ccccc2)c1 (stereo not drawn)
inactive: [1] | [2] | [3] | [4] | [5] | [7] | [9] | [10]

CCOCN(C(=O)CCl)c1c(C)cccc1CC
inactive: [5]

COP(=S)(OC)Oc1ccc([N+](=O)[O-])cc1
inactive: [8] | [9]
active: [7] 29.6 µM and 23.1 µM | [8] 26.8 µM

O=S(=O)(O)C(F)(F)C(F)(F)C(F)(F)C(F)(F)C(F)(F)C(F)(F)C(F)(F)C(F)(F)F
active: [2] 140 µM | [5] 154 µM
inactive: [4] | [6] | [7]

CCCN(CCOc1c(Cl)cc(Cl)cc1Cl)C(=O)n1ccnc1
active: [5] 100 µM
inactive: [1] | [2] | [3] | [6] | [7] | [8]

CC(C)(C)C(O)/C(=C\c1ccc(Cl)cc1Cl)n1cncn1 (stereo not drawn)
inactive: [6] | [7] | [8]
active: [8] 8.38 µM

O=C(O)C(F)(F)C(F)(F)C(F)(F)C(F)(F)C(F)(F)C(F)(F)C(F)(F)F
inactive: [6]
active: [7] 35.5 µM | [8] 38.4 µM

Oc1cc(Cl)ccc1Oc1ccc(Cl)cc1Cl
inactive: [3] | [4] | [6] | [7]
active: [1] 11.1 µM | [2] 14 µM | [5] 100 µM | [9] 15.8 µM

COP(=S)(OC)Oc1ccc(SC)c(C)c1
inactive: [1] | [2] | [3] | [4] | [5] | [6] | [8] | [9]
active: [7] 5.17 µM

CCCN(CCC)c1c([N+](=O)[O-])cc(C(F)(F)F)cc1[N+](=O)[O-]
inactive: [1] | [2] | [3] | [4] | [5] | [6] | [7] | [9]
